# Screening results from PubChem.
# DAX1 inh-1: inhibitors of human orphan nuclear receptor DAX1 (NR0B1). P51843. HEK293 Gal4-DAX1 luciferase reporter, luminescence. inhibition, % at 6.75 µM. hit rate 0.99% among 340,000. AID 504766;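 active = inhibition above the mean over all tested compounds plus 3 SD, cut at about 4.2% in these data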;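 note: 0% = DAX1-transfected cells with DMSO and 100% = empty-vector control cells with DMSO; inhibition shows as a rise in luminescence from relieved DAX1 repression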
# DAX1 inh-2: blocks DAX1 repression of SF-1 activated StAR promoter; HEK293T StAR-luciferase reporter, SF-1/DAX-1 repression relief; inhibition, % at 6.8 µM; hit rate 1.1% among 370,000;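 active = inhibition above the mean over all tested compounds plus 3 SD, cut at about 3.6% in these data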;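 note: 0% = DAX-1 cells with DMSO and 100% = cells lacking DAX-1 with DMSO; higher inhibition means more luminescence from relief of DAX-1 repression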
# ssDAF12 agonist: activators of S. stercoralis DAF-12 nuclear receptor. HEK293 ssDAF-12/GRIP1 lit1-tk-luc reporter, luminescence; % of 3 µM dafachronic acid response. hit rate 1% among 370,000. activation, % at 6.8 µM;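 active = activation above the mean over all tested compounds plus 3 SD, cut at about 0.9% in these data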;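 note: 0% = DMSO-only wells and 100% = 3 µM delta7-dafachronic acid wells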
# hgDAF12 agonist: activates the H. glycines DAF-12 receptor ligand-binding domain. HEK293 GAL4-hgDAF12 UAS-luciferase reporter, agonist luminescence; normalized to butyrate control. activation, % at 6.8 µM. hit rate 1.8% among 370,000. AID 687014;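 active = activation above a cutoff set at the mean of all screened compounds plus 3 SD, cut at about 10% in these data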;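 note: 0% = DMSO wells and 100% = sodium butyrate wells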
# hcDAF12 agonist: H. contortus DAF-12 activation, primary screen; hit rate 1.4% among 370,000; HEK293 hcDAF-12 lit1-tk-luc reporter, luminescence; 0% DMSO, 100% Δ7-dafachronic acid; activation, % at 6.8 µM;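 active = activation above the mean of all tested compounds plus 3 SD, cut at about 5.5% in these data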;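 note: 100% = response to 3 µM Δ7-dafachronic acid high control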
# NR1D1 modulator: Rev-erb alpha (human) modulation; P20393; Rev-erbα–FITC-DNA binding, fluorescence polarization, 90 min; activity, % at 10 µM; hit rate 0.79% among 370,000; AID 1259318;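 active = activity above about 14%, limit read from the data; passing the limit was not always enough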;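 note: 0% = DMSO wells with 35 nM protein and 100% = DMSO wells with 750 nM protein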
# Target sequence (P20393 whole entry, looked up): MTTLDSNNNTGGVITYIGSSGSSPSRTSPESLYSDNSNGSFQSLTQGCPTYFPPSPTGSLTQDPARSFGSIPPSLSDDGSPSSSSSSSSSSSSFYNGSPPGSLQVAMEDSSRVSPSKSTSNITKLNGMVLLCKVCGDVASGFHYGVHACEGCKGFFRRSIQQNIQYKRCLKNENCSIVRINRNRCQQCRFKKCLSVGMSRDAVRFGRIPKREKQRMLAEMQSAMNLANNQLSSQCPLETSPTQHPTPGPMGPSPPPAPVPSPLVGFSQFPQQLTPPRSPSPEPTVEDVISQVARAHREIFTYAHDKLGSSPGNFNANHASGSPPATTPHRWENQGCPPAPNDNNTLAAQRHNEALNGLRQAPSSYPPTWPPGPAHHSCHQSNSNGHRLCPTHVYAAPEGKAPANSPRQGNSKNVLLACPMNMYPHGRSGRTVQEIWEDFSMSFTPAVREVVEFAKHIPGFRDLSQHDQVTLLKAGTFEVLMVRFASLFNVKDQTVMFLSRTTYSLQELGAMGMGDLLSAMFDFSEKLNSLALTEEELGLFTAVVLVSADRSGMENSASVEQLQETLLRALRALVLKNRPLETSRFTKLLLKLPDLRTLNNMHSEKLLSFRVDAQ
# * marks the source's active call; other numbers are inactive results; . = no result given. Most compounds without a hit are left out; they make up all but 4.8% or so of the library.
SMILES,DAX1 inh-1,DAX1 inh-2,ssDAF12 agonist,hgDAF12 agonist,hcDAF12 agonist,NR1D1 modulator
CC[C@@H](C)[C@@H]1CN([C@@H](C)CN2CCC[C@H]2CN2C(N)=NC[C@@H]2Cc2ccccc2)C(=N)N1CCc1ccc(Cl)c(Cl)c1,5.2*,.,.,.,.,.
COC(=O)C1=C(C)N(Cc2ccc(Cl)cc2)C(=S)NC1c1ccc(Cl)cc1 (stereo not given),.,-0.4,-0.8,-0.9,0.7,-1.4
CCOc1ccc(NC(=O)CCN2C(=O)c3cccc([N+](=O)[O-])c3C2=O)cc1,1.4,0.1,-0.3,-2.4,-0.6,-2.4
COc1cc2c(c(OC)c1OC)CC(c1ccccc1)=C(c1ccccc1)CC2NC(=O)C(F)(F)F (stereo not given),.,0.9,-0.8,-0.9,-0.3,-4.5
COc1ccc(-n2c(=S)[nH]c(=O)c3cccnc32)cc1,7.2*,-0.2,-1.4,-0.4,0.5,-1.8
O=C(/C=C/Nc1cccc(C(F)(F)F)c1)c1ccco1,0.5,1.1,-0.2,8.3,4.6,-2.7
Cc1ccc(NC(=O)CN(C)C(=O)/C=C/c2cccs2)cc1,0.2,0.2,1.3*,-2.0,1.5,0.5
CN(C)S(=O)(=O)c1ccc2nc(NC(=O)c3cccnc3)sc2c1,4.7*,1.1,0.1,10.5*,2.8,-3.8
CN(N=Cc1ccccc1O)C(=O)c1ccccc1N,.,0.3,-1.2,6.3,0.2,0.6
COC(=O)CC#C[C@H](C)[C@@H](NS(=O)(=O)c1ccc(C)cc1)C1CCCCC1,.,0.0,-1.0,-0.5,-1.7,-5.5
Cc1occc1C(=O)NN=C1C2CC3CC(C2)CC1C3,3.0,4.0*,0.5,9.3,4.3,2.2
CCOc1ccc(-n2c(=O)c3ccccc3c3ccccc3c2=O)cc1,4.9*,0.0,-1.2,-0.3,-0.4,0.7
CC(=O)/C=C\c1ccccc1OC(=O)c1cc2ccccc2oc1=O,1.8,0.4,-1.1,0.6,0.1,-2.4
Nc1cc(N)nc(SCCOc2ccccc2F)n1,1.1,0.2,-0.3,11.2*,1.8,4.1
O=C(Cc1noc2ccccc12)Nc1ccccn1,3.8,0.6,0.1,10.7*,2.0,-5.5
COC(=O)[C@]12C[C@H](CC(=O)NCc3cccc4ccccc34)C(=O)N(Cc3ccc(Cl)cc3Cl)C1=C[C@H](C1CCCC1)O[C@@H]2C,.,0.4,-1.0,3.9,-1.2,8.6
CCOC(=O)C1CCN(C(=O)c2cc(COc3ccc(OC)c4ccccc34)on2)CC1,0.7,0.7,0.3,12.5*,6.3*,0.1
O=C(NC1CCCCC1)C(CCc1ccccc1)N1CCOCC1 (stereo not given),.,0.9,-0.4,12.0*,0.0,-6.0
N/C(=N\OC(=O)c1ccccc1)c1ccccn1,-2.8,3.1,-0.8,6.1,3.8,2.4
c1ccc(-c2noc(-c3cccnc3)n2)cc1,0.1,3.6*,0.0,8.7,3.4,-1.2
CC(C)(C)C(=O)OC12CCCN(C1)/C(=C/c1ccccc1)C2 (stereo not given),.,0.9,-1.1,5.7,-1.2,5.7
COCc1cc(=O)n2c([nH]c3ccccc32)c1C#N,-0.3,-0.5,1.2*,3.2,-0.3,4.6
COc1cccc(C2c3c(ncn(-c4ccccc4)c3=N)Oc3ccc4ccccc4c32)c1OC (stereo not given),.,.,-1.8,1.0,-0.7,0.3
CCNS(=O)(=O)c1ccc2c(c1)NCC2,-0.2,-0.3,1.7*,-3.2,-1.6,-2.9
N/C(=N\OC(=O)Cc1ccccc1)c1ccccn1,0.1,0.9,-0.6,11.8*,0.4,3.4
SMILES,DAX1 inh-1,DAX1 inh-2,ssDAF12 agonist,hgDAF12 agonist,hcDAF12 agonist,NR1D1 modulator
CCN(CC)C(=O)[C@H]1C[C@@H]2[C@H](C[C@@H](c3ccccc3)[C@H]1C)N(c1ccc(F)cc1)C(=O)N2C/C=C(\C)CCC=C(C)C,.,0.4,-1.1,0.9,-1.2,1.1
CCOc1nc(-c2ccc(OC)cc2)ccc1-c1noc(-c2ccncc2)n1,1.0,0.6,-1.5,-1.4,-1.8,-1.5
CC(=O)Nc1ccc(OCC(C)CN2CCC(C(O)(c3ccccc3)c3ccccc3)CC2)cc1 (stereo not given),.,-0.5,-1.5,-3.2,-0.7,4.8
CCOC(=O)c1sc(NC(=O)Nc2ccc(Cl)cc2)cc1C,-2.2,-1.1,-0.5,2.8,-1.8,9.8
CCOCCCNC(=O)CCC(=O)NNc1nc2ccccc2c2nc(C)nn12,-0.3,0.0,-1.2,-2.3,0.1,-1.7
N/C(=N\OC(=O)COc1ccc2ccccc2c1Br)c1ccccn1,0.4,2.5,0.2,10.2,2.2,5.2
CN(C)[C@H]1CCN(c2ccc3c(c2)O[C@@H]2CCN(C2)S3(=O)=O)C1,.,0.7,0.2,2.6,0.0,-6.2
O=C(NCCc1c[nH]c2ccccc12)c1cccc(S(=O)(=O)Nc2ccccc2Cl)c1,0.3,-0.5,1.1*,-4.9,6.0*,2.0
COc1cc2c(cc1OC)C(NC(=O)C(F)(F)F)CNC2=O (stereo not given),-0.6,1.2,-2.0,12.6*,-0.6,-4.7
Cc1ccc(S(=O)(=O)N2CCN(C(=O)COC(=O)COc3ccc(Cl)cc3)CC2)c(C)c1,4.8*,0.4,-0.8,-0.7,0.0,-2.3
COC(=O)[C@]12C[C@H](CC(=O)NCCCCc3ccccc3)C(=O)N(Cc3ccco3)C1=C[C@H](C(C)(C)C)O[C@@H]2C,.,-1.0,-1.7,-4.0,-0.3,-5.2
CC1(C)Cc2nc3sc(C(=O)NCCCO)c(N)c3cc2CO1,6.5*,0.0,0.4,2.5,4.5,2.7
Cc1cc(O)c(C2=Nc3ccccc3SC(c3ccc(Cl)cc3)C2)c(=O)o1 (stereo not given),2.2,0.1,0.0,5.5,6.1*,-5.3
COc1ccc2c(c1)nc(-c1cccc(Br)c1)c(=O)n2C(c1ccccn1)c1nc2ccccc2[nH]1 (stereo not given),.,2.0,0.9*,8.8,4.5,0.0
Cc1nnc(SCC(=O)N(C)c2ccccc2)n1-n1cccc1,4.7*,.,.,.,.,-2.4
N/C(=N\OC(=O)CCC1CCCC1)c1ccccn1,1.5,4.2*,-0.5,8.4,0.7,-0.8
Cc1nc(C(=O)NCC(=O)c2ccc(Cl)cc2)c(C(F)(F)F)o1,-0.3,-0.4,1.6*,-1.5,-1.1,-3.3
Cc1ccc(C(=O)Nc2nc3ccc(S(C)(=O)=O)cc3s2)o1,1.2,0.3,-0.9,11.7*,1.7,1.6
C[C@@H](CO)NC(=O)c1ccc2c3n(nc2c1)-c1ccccc1CO3,-2.5,2.8,0.5,10.1,5.0,-1.6
c1ccc(Nc2ccnc(Nc3ccccc3)n2)cc1,2.5,0.9,0.2,10.9*,1.6,-0.8
CCOC(=O)c1c(-c2ccccc2)cn2c(C)cc(C)nc12,0.1,1.0,-1.0,12.0*,-0.1,-8.6
Cc1ccc(Cn2cc(CN(C(C)(C)C)S(=O)(=O)c3ccc(F)cc3Br)nn2)cc1,.,-1.3,-1.4,-2.9,-3.9,-5.2
O=C1C=C(C2OC(CO)C(O)C2O)C(=O)N1 (stereo not given),5.9*,1.0,-1.0,-0.6,-0.8,4.1
CC(C)CNc1cccc2c1S(=O)(=O)N(Cc1cn(Cc3ccc(C(F)(F)F)cc3)nn1)Cc1ccccc1O2,.,0.3,-1.2,1.9,-1.4,2.6
